Tests used:
Details in all cases: concentration: 1 μM, replicates: in singlicate; n = 1
[1] = tested on: PAK6
[2] = tested on: PAK7
[3] = tested on: T1, PCTK1
T1 construct: gene CDK16

[4] = tested on: T2, PCTK2
T2 construct: gene CDK17

[5] = tested on: T3, PCTK3
T3 construct: gene CDK18

[6] = tested on: PDGFRA
[7] = tested on: PDGFRB
[8] = tested on: PDPK1
[9] = tested on: PFTAIRE2
[10] = tested on: T4, PFTK1
T4 construct: gene CDK14

[11] = tested on: PHKG1
[12] = tested on: PHKG2
[13] = tested on: PIK3C2B
[14] = tested on: PIK3C2G
[15] = tested on: PIK3CA
[16] = tested on: PIK3CB
[17] = tested on: PIK3CD
[18] = tested on: PIK3CG
[19] = tested on: T5, PIK4CB
T5 construct: gene PI4KB

[20] = tested on: PIKFYVE
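Further: KINOMEscan kinase panel screen.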

Row | SMILES | %Inh [1] [%] | %Inh [2] [%] | %Inh [3] [%] | %Inh [4] [%] | %Inh [5] [%] | %Inh [6] [%] | %Inh [7] [%] | %Inh [8] [%] | %Inh [9] [%] | %Inh [10] [%] | %Inh [11] [%] | %Inh [12] [%] | %Inh [13] [%] | %Inh [14] [%] | %Inh [15] [%] | %Inh [16] [%] | %Inh [17] [%] | %Inh [18] [%] | %Inh [19] [%] | %Inh [20] [%]
1 | O=C(Nc1n[nH]c2nc(-c3nccs3)c(Br)cc12)C1CCCC1 [SB-742609] | 0 | 0 | 48 | 47 | 50 | 0 | 27 | 0 | 7 | 26 | 0 | 0 | 0 | 0 | 0 | 0 | 0 | 0 | 0 | 0
2 | Cc1csc(-c2nc(Nc3ccncc3)c3ccccc3n2)n1 [GW869640] | 0 | 8 | 20 | 0 | 12 | 36 | 0 | 0 | 21 | 5 | 14 | 1 | 37 | 31 | 13 | 50 | 26 | 30 | 57 | 78
3 | O=C(Nc1n[nH]c2nc(-c3nccs3)c(Br)cc12)C1CC1 [SB-742251] | 0 | 0 | 45 | 18 | 26 | 0 | 14 | 0 | 4 | 14 | 0 | 0 | 0 | 0 | 0 | 0 | 0 | 0 | 0 | 14
4 | O=S(=O)(c1ccc(-c2ccnc3[nH]ccc23)cc1)N1CCCC1 [GSK846226] | 20 | 15 | 7 | 0 | 0 | 0 | 24 | 0 | 24 | 27 | 0 | 10 | 3 | 0 | 8 | 0 | 0 | 14 | 23 | 0
5 | Cc1cccc(-c2nc(Nc3ccc4[nH]ncc4c3)c3ccccc3n2)n1 [GW857175] | 4 | 0 | 23 | 2 | 15 | 19 | 0 | 39 | 0 | 9 | 0 | 16 | 8 | 43 | 0 | 7 | 18 | 0 | 23 | 85
6 | COc1ccc(Nc2nccc(NCCNC(=O)Nc3ccccc3F)n2)cc1 [GSK1379901] | 0 | 0 | 4 | 0 | 0 | 0 | 70 | 0 | 3 | 26 | 0 | 0 | 0 | 0 | 0 | 0 | 0 | 0 | 11 | 0
7 | Cl.O=C(Nc1cccc(-c2nn3ncccc3c2-c2ccnc(Nc3cccnc3)n2)c1)c1c(F)cccc1F [GSK312879] | 0 | 10 | 1 | 0 | 0 | 0 | 77 | 28 | 22 | 9 | 8 | 18 | 0 | 0 | 0 | 0 | 0 | 0 | 11 | 52
8 | Cn1ccc2ncnc(Oc3cccc(C(=O)Nc4ccccc4)c3)c21 | 0 | 0 | 0 | 2 | 0 | 12 | 39 | 0 | 0 | 7 | 0 | 0 | 0 | 0 | 0 | 15 | 27 | 0 | 2 | 10
9 | COc1cccc(-c2cc(-c3c[nH]nc3-c3ccccn3)ccn2)c1 [GW680338] | 3 | 9 | 0 | 0 | 8 | 0 | 8 | 0 | 10 | 1 | 2 | 10 | 7 | 11 | 4 | 3 | 0 | 9 | 0 | 0
10 | CS(=O)(=O)c1ccc(-c2nc3n(c2-c2ccncc2)CCC3)cc1 [SKF-105942] | 99.2 | 0 | 11 | 0 | 0 | 0 | 4 | 0 | 12 | 37 | 3 | 0 | 0 | 0 | 0 | 0 | 0 | 0 | 100 | 0
11 | O=c1cc(N2CCOCC2)nc2n(Cc3cccc(Cl)c3Cl)ccn12 [GSK2286295] | 0 | 22 | 6 | 15 | 13 | 0 | 37 | 0 | 23 | 2 | 0 | 19 | 22 | 0 | 20 | 98.7 | 89 | 50 | 0 | 0
12 | Fc1cc(Cl)ccc1Nc1ccnc2cc(-c3ccc(CN4CCCCC4)o3)ccc12 [GW560116] | 0 | 16 | 0 | 0 | 27 | 65 | 94.8 | 100 | 0 | 18 | 0 | 0 | 0 | 0 | 0 | 0 | 0 | 0 | 0 | 0
13 | COc1cc2nccc(Nc3ccc(NC(=O)c4ccc(C)cc4)c(O)c3)c2cc1OC.Cl [GW440132] | 0 | 0 | 4 | 0 | 19 | 12 | 69 | 0 | 26 | 85 | 15 | 0 | 100 | 0 | 100 | 0 | 0 | 100 | 0 | 0
14 | Cc1cccc(-c2nc(C)cc(Nc3ccncc3)n2)n1 [GSK257997] | 0 | 0 | 9 | 0 | 15 | 0 | 11 | 0 | 14 | 24 | 0 | 7 | 0 | 0 | 3 | 0 | 0 | 5 | 0 | 27
15 | Cn1ccc2ncnc(Oc3ccc(Nc4nc5ccccc5[nH]4)cc3)c21 | 9 | 0 | 0 | 0 | 12 | 8 | 0 | 19 | 7 | 0 | 0 | 25 | 0 | 0 | 0 | 0 | 0 | 0 | 0 | 0
16 | O=C1NC(=O)C(N2CCc3ccccc32)=C1c1ccccc1Cl [SB-373598] | 55 | 0 | 3 | 1 | 17 | 0 | 4 | 32 | 9 | 0 | 0 | 23 | 1 | 0 | 0 | 0 | 10 | 12 | 0 | 0
17 | CC(C)(C)c1ccc(C(=O)Nc2cn3cc(-c4cccnc4)ccc3n2)cc1 | 15 | 10 | 0 | 13 | 19 | 57 | 95.4 | 2 | 2 | 22 | 8 | 34 | 0 | 24 | 0 | 45 | 0 | 0 | 16 | 22
18 | Cc1cccc(-c2nc(Nc3ccncc3)c3ccccc3n2)n1 [GW855857] | 3 | 0 | 0 | 10 | 0 | 0 | 3 | 24 | 0 | 0 | 47 | 3 | 0 | 0 | 0 | 0 | 0 | 0 | 0 | 57
19 | COc1ccc(CNC(=O)NC2CCN(c3ccnc(Nc4cc(OC)c(OC)c(OC)c4)n3)C2)cc1 (stereo not drawn) [GSK1379748] | 0 | 2 | 7 | 0 | 0 | 15 | 54 | 0 | 9 | 0 | 0 | 31 | 0 | 0 | 0 | 0 | 3 | 0 | 46 | 6
20 | O=C(Nc1ccccc1)Nc1cccc(Oc2ccc3nccn3n2)c1 | 0 | 29 | 0 | 5 | 0 | 98.9 | 100 | 0 | 57 | 0 | 0 | 9 | 0 | 0 | 0 | 0 | 14 | 6 | 0 | 0
21 | Cc1cccc(-c2cc(Nc3ccncc3)c3ccccc3n2)n1 [GSK223675] | 0 | 0 | 13 | 7 | 0 | 2 | 23 | 0 | 27 | 16 | 0 | 1 | 4 | 0 | 7 | 0 | 0 | 7 | 21 | 23

Source: PMC5540273 (PLoS ONE, 2017)
